Data: PubChem BioAssay (NCATS)
Results filed as inconclusive are left out. Activity calls are given as the source filed them. Unless noted, calls come from the whole dose curve; as a rule, active = well fitted cell-killing curve with a large enough effect; inconclusive = small, poorly fitted or top-dose-only effect; inactive = flat fitted curve, though single readings scatter.

What was measured:
[1] = Cell Viability - LYMP2-006 (AID 978); note: % is set by controls: 0 for no effect and ±100 for the full control effect; nearly all actives have a fitted effect of over 60% in size
Method in brief: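 Cells are seeded at 2500 per well and rested 5 hr at 37 C. Compounds are added across a concentration series for 24 hr at 37 C, after which ATP is quantified by luciferase luminescence.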

[2] = Cell Viability - LYMP2-007 (AID 979);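 note: cells exposed to compound for 24 h before reading; 0% = DMSO only and the negative end = 92 µM tetraoctylammonium bromide; nearly all actives have a fitted effect of over 60% in size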
Method in brief: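 Human lymphoblastoid LYMP2-007 cells (2500/well) preincubated 5 h at 37 C, then treated 24 h at 37 C in complete medium. Viability by CellTiter-Glo ATP luminescence after 30 min at room temperature; AC50 from Hill fits.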

[3] = Cell Viability - LYMP2-008 (AID 980); note: % is set by controls: 0 for no effect and ±100 for the full control effect; nearly all actives have a fitted effect of over 60% in size
Method in brief: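 LYMP2-008 lymphoblastoid cells (2500/well) plated 5 h, then treated 24 h at 37 C in complete medium. Viability read as intracellular ATP by CellTiter-Glo luminescence after 30 min at room temperature; AC50 from Hill fits.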

[4] = Cell Viability - LYMP2-010 (AID 981); note: % is set by controls: 0 for no effect and ±100 for the full control effect; nearly all actives have a fitted effect of over 55% in size
Method in brief: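 Human lymphoblastoid LYMP2-010 cells (2500/well) treated 24 h at 37 C in complete medium; viability read as intracellular ATP by CellTiter-Glo luminescence. AC50 from Hill fits of concentration-response data; tetraoctylammonium bromide positive control.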

[5] = Cell Viability - LYMP2-012 (AID 982);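 note: cellular ATP by luciferase luminescence where a drop means cytotoxicity; cells exposed to compound for one day before reading; 0% = DMSO only and full loss = 92 µM tetraoctylammonium bromide; nearly all actives have a fitted effect of over 55% in size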
[6] = Cell Viability - LYMP2-014 (AID 983);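 note: plate controls were DMSO only for no effect and 92 µM tetraoctylammonium bromide for full effect; nearly all actives have a fitted effect of over 50% in size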
Method in brief: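 LYMP2-014 human lymphoblastoid cells, 2500/well, treated 24 h at 37 C in complete medium; viability by CellTiter-Glo ATP luminescence after 30 min at room temperature. AC50 from Hill fits of qHTS concentration-response; tetraoctylammonium bromide positive control.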

[7] = Cell Viability - LYMP2-016 (AID 984); note: % is set by controls: 0 for no effect and ±100 for the full control effect; nearly all actives have a fitted effect of over 55% in size
Method in brief: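 Cells were seeded at 2500 per well and rested 5 hr before a 24 hr compound exposure at 37 C. Viability was then gauged as cellular ATP by luciferase luminescence, with AC50 values fitted to the Hill equation.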

[8] = Cell Viability - LYMP2-018 (AID 985);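 note: plate controls were DMSO only for no effect and tetraoctylammonium bromide at 92 µM for full effect; nearly all actives have a fitted effect of over 50% in size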
Method in brief: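 Human lymphoblastoid LYMP2-018 cells, 2500/well, settled 5 hr at 37 C then exposed to compound 24 hr at 37 C; intracellular ATP measured by CellTiter-Glo luminescence. AC50 from Hill-equation concentration-response fits.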

[9] = Cell Viability - LYMP2-020 (AID 986);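 note: plate controls were DMSO only for no effect and tetraoctylammonium bromide at 92 µM for full effect; nearly all actives have a fitted effect of over 55% in size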
Method in brief: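 Human lymphoblastoid LYMP2-020 cells (2500/well) preincubated 5 h at 37 C, then treated 24 h at 37 C. Viability measured as intracellular ATP by CellTiter-Glo luminescence after 30 min at room temperature; AC50 from Hill fits.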

[10] = Cell Viability - LYMP2-022 (AID 987)
Method in brief: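 LYMP2-022 lymphoblastoid cells (2500/well, complete medium) were treated with compounds for 24 hours at 37 C; intracellular ATP was then read by CellTiter-Glo luminescence after 30 min at room temperature. AC50 values were derived from Hill-equation fits.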

[11] = Cell Viability - LYMP2-024 (AID 988);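 note: plate controls were DMSO only for no effect and 92 µM tetraoctylammonium bromide for full effect; nearly all actives have a fitted effect of over 60% in size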
Method in brief: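 Human lymphoblastoid LYMP2-024 cells (2500/well) rested 5 hr, then treated with compound for 24 hr at 37 C in complete medium. Viability was measured as intracellular ATP by CellTiter-Glo luminescence. AC50 values came from Hill-equation fits.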

[12] = Cell Viability - LYMP2-026 (AID 989); note: % is set by controls: 0 for no effect and ±100 for the full control effect; nearly all actives have a fitted effect of over 50% in size
Method in brief: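 Human lymphoblastoid LYMP2-026 cells, 2500/well, exposed to compound 24 h at 37 C in complete medium. Viability as intracellular ATP by CellTiter-Glo luminescence; AC50 from Hill fits of qHTS concentration-response.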

[13] = Cell Viability - LYMP1-002 - Assay at 24 hr (AID 993); note: % is set by controls: 0 for no effect and ±100 for the full control effect
Method in brief: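 Human lymphoblastoid LYMP1-002 cells (2500/well) treated 24 h at 37 °C; viability as intracellular ATP by CellTiter-Glo luminescence. Tetraoctylammonium bromide as positive control; AC50 from Hill-equation fits of qHTS concentration-response.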

[14] = Cell Viability - LYMP1-002 - Assay at 40 hr (AID 994)
Method in brief: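 LYMP1-002 human lymphoblastoid cells (2500/well, complete medium) were treated with compounds for 40 hr at 37 C. Intracellular ATP was measured by CellTiter-Glo luminescence, and AC50 values came from Hill-equation fits of concentration-response data; tetraoctylammonium bromide was the positive control.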

[15] = qHTS Assay for Lipid Storage Modulators (AID 1519; calls by dose curve; for activity change, negative = inhibition: % is set by controls: 0 for no effect and ±100 for the full control effect); details: Drosophila S3 cells, BODIPY lipid droplet/cell ratio, laser cytometry, cells loaded with oleic acid
Method in brief: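 Cells seeded at 5,000 per well were treated with compounds over a concentration series and loaded with oleic acid (400 uM, as added). Lipid droplet fluorescence (488 nm excitation, 500-530 nm channel) was read by laser-scanning cytometry and normalized to 20 uM Triacsin C.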

[16] = qHTS Assay for Identification of Small Molecule Inducers of Hypoxia Response (AID 2120; active = well fitted curve in the direction sought with a large enough effect in the signal ratio, with a control signal flat, not every such curve was filed as active; the % refers to the signal ratio; note: 0% is about no effect)
Method in brief: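 HRE-bla ME-180 cells in Opti-MEM with 0.5% dialyzed FBS, pre-plated 4-5 h, then compound titration for 17 h at 37 degrees Celsius. CCF4 loaded 2.5 h at room temperature; 460/530 nm ratio gave %Activity and AC50 for induction.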

[17] = target: Estrogen receptor (Homo sapiens) (UniProt P03372); assay: qHTS assay for small molecule antagonists of estrogen receptor alpha signaling (AID 588513; active = well fitted curve in the direction sought with a large enough effect in the signal ratio, with a control signal flat, not every such curve was filed as active; the % refers to the signal ratio; note: % is set by controls: 0 for no effect and ±100 for the full control effect)
Chain of Estrogen receptor (Homo sapiens) (P03372 whole entry, looked up): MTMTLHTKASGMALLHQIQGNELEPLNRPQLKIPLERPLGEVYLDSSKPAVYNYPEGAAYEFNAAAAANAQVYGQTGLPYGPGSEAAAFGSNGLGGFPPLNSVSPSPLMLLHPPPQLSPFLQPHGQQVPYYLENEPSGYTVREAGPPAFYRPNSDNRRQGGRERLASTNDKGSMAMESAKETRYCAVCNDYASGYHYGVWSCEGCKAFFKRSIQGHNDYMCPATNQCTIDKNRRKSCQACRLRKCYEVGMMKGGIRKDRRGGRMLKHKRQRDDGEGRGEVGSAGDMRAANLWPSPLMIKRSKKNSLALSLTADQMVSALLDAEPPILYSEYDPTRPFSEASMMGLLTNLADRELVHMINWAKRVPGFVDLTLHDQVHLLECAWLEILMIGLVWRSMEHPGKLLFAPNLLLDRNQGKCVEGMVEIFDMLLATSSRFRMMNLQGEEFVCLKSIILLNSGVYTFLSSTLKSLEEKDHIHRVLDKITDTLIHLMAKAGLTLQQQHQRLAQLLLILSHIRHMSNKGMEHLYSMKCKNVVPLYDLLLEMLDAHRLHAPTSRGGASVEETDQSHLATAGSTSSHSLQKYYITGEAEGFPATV
Method in brief: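 Fluorescence from CCF4 substrate after 2 h at room temperature gave reporter activity; cells had been exposed to compound and 0.5nM 17-beta-estradiol for 18 h at 37 C. Hill-equation fitting yielded IC50 and maximal response.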

[18] = qHTS assay for small molecule antagonists of peroxisome proliferator-activated receptor delta signaling (AID 588535; active = well fitted inhibition curve with a large enough effect in the signal ratio, with a control signal flat, not every such curve was filed as active; the % refers to the signal ratio;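 for max response: cells co-treated with a PPAR-delta agonist as stimulator during compound exposure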); details: HEK293T PPARd-UAS-bla, beta-lactamase FRET ratio, 18 h; 460 nm channel
Method in brief: (§1)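 Reporter: UAS-bla under PPAR-delta response element, HEK293T host. Medium: 2% charcoal/dextran FBS. Dosing: titration, 18 hrs, 37 C. Detection: CCF4, 2 hrs RT, 405 ex/460 and 530 em.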

[19] = target: Peroxisome proliferator-activated receptor delta (Homo sapiens) (UniProt Q03181); assay: as above
Chain of Peroxisome proliferator-activated receptor delta (Homo sapiens) (Q03181 whole entry, looked up): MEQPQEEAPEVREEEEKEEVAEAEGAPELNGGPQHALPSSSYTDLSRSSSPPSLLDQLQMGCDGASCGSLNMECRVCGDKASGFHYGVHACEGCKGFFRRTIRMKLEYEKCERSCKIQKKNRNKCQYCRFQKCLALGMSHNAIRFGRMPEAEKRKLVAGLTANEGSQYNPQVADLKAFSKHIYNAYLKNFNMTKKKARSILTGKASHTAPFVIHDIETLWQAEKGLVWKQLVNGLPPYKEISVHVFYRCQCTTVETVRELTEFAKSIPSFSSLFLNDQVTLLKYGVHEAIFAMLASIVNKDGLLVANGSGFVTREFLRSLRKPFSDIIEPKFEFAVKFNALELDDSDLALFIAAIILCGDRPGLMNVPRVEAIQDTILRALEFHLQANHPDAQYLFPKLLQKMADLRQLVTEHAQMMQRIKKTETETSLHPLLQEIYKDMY
Method in brief: as §1

O=C(Nc1ccccc1)Nc1ccccc1
-3.21%: max response ([15]; measured here: cell count channel max response)
11.7%: max response ([15]; measured here: lipid channel max response)
inactive: outcome [1] | outcome [2] | outcome [3] | outcome [4] | outcome [5] | outcome [6] | outcome [7] | outcome [8] | outcome [9] | outcome [10] | outcome [11] | outcome [12] | outcome [13] | outcome [14] | activity change, negative = inhibition ([15]; at 57.5 µM (top of the series)) 11.8% | outcome [16] | outcome [17] | outcome [19]
-7.95%: max response [18]
